Source: PubChem BioAssay AID1347077 (National Center for Advancing Translational Sciences (NCATS), 2019)
Out of some 44,000 compounds screened, fewer than 10 were called active. Calls follow the shape of the dose curve; as a rule, active = well fitted activation curve with a large enough effect; inconclusive = small, poorly fitted or top-dose-only effect, or another doubt; inactive = no such curve, though single readings can be large or run the other way. Only a sample is shown.

Target: Beta-2 adrenergic receptor (Homo sapiens) (UniProt P07550)
Sequence (P07550 whole entry, looked up): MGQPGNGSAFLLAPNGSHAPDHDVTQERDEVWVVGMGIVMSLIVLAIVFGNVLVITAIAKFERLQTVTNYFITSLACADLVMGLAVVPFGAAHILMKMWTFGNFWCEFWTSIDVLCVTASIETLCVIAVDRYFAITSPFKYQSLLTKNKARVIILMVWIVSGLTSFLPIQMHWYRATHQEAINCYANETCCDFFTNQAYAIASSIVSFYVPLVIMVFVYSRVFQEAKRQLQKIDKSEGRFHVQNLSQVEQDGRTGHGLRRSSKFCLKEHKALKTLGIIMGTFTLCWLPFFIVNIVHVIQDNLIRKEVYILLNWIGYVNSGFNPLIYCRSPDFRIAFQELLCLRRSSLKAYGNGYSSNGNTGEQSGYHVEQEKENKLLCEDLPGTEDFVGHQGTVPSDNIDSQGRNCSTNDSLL
Assay: qHTS assay of beta-arrestin-biased ligands of beta2-adrenergic receptor: NCGC Sytravon Library Screen
Settings: HTLA Tango cells, beta-arrestin recruitment, luciferase luminescence, 18 h; series mostly up to 46.1 µM
From the text: The concept of biased agonism is an emerging concept of molecular pharmacology which proposes that seven transmembrane receptors (7TMRs) or G protein-coupled receptors (GPCRs), exist in multiple signaling conformations and complexes and that ligands (either agonists or antagonists) can induce signaling biased responses for distinct signal transduction cascades. […] Furthermore, accumulating evidence over the last decade has drawn attention to a novel function of beta-arrestins as signal transducers that scaffold various signaling molecules upon activation of 7TMRs. […] This beta-arrestin-biased signaling presumably leads to distinct physiological outcomes from those by G protein activation. Additionally, the active receptor conformations which prefer on this beta-arrestin signaling are likely different from those activating G protein signaling. […] The goal of this screening project will be to discover and optimize novel beta-arrestin-biased ligands for beta2-AR signaling. A luminescent cell-based assay for beta2-AR-mediated agonism, known as the Tango assay, has been validated in which ligand binding of a recombinant beta2-AR and subsequent recruitment of a recombinant beta-arrestin lead to the release of the transcriptional activator tTA, which upregulates transcription of a tTA-responsive luciferase gene. […] Compounds from the NCGC Sytravon Library collection were screened as a concentration-titration series that ranged from 46 microM to 0.6 nM. NIH Molecular Libraries Probe Production Network [MLPCN] NIH Chemical Genomics Center [NCGC] MLPCN Grant: Fast-track/HHSN271700800025C PI: Bryan Roth and Bob Lefkowitz
Tango cells were dispensed into white, solid, tissue-culture-treated 1536-well plates at 1500 cells/well in DMEM, containing 1% fetal bovine serum (FBS). Then, 23 nL of compounds or DMSO were delivered to each well using a pin tool. Plates were incubated at 37 degrees C, 5% CO2 for 18 hr. Then 2.5 uL luminescent substrate mix (in-house prepared: 150 mM Tris-Cl, pH 7.6, 3 mM MgCl2, 1% Triton X-100, 5 mM DTT, 0.5 mM CoA, 0.15 mM ATP, 0.44 mM D-luciferin, final concentrations) was added to each well. Plates were then incubated for 15 minutes at room temperature, and subsequently measured on a ViewLux plate reader for luminescent signal using a clear filter with a 10 second exposure and 2x binning. The %Activity was determined from the corrected luminescence values. […] Concentration-response curves were fitted to the signals arising from the resulting luminescence. The concentration-effect curves were then classified based on curve quality (r2), response magnitude and degree of measured activity, and compounds were subsequently categorized based on their curve class.

outcome, inactive:
Cc1ccc(Cl)cc1NC(=O)CSc1nc2ccccc2nc1Cc1ccccc1
COC(=O)c1ccc2c(c1)N(CC(=O)Nc1ccc(C)c(C)c1)C(=O)c1ccccc1S2
CCc1ccccc1NC(=O)CSc1nnc(-c2ccccc2)c(-c2ccccc2)n1
COc1ccc(-c2c(C)c3ccc(O)c(CN4CCN(C)CC4)c3oc2=O)cc1OC
CCOC(=O)c1ccc2c(c1)N(Cc1cccc(OC)c1)C(=O)c1ccccc1S2(=O)=O
CCN(Cc1ccccc1)Cc1c(O)ccc2c(=O)c(-c3ccc(Cl)cc3Cl)coc12
COC(=O)c1ccc(Cn2c(SCC(=O)N(C)c3ccccc3)nc3ccccc32)cc1
Cc1ccc(CNC(=O)CCNS(=O)(=O)c2ccc3c(c2)oc(=O)n3C)cc1
CSc1ccc(CCNC(=O)c2cc(C)nc3c2c(C)nn3-c2cccc(F)c2)cc1
COc1cc(NC(=O)c2cc3ccc4cccnc4c3[nH]2)cc(OC)c1OC
CCCCCn1c(=O)[nH]c2cc(C(=O)Nc3ccc(F)cc3)ccc2c1=O
Cc1ccc(NC(=O)Nc2sc3nc4n(c(=O)c3c2C)CCC(C)CC4)c(Cl)c1 (configuration not stated)
Cc1ccc(-n2ncc(C(=O)N(C)Cc3ccccc3)c2-n2cccc2)cc1
COc1ccccc1NC(=O)C1=C(C)Nc2ncnn2C1c1sccc1C (configuration not stated)
Cc1ccc(CNC(=O)CCC(=O)N2CC(C)Sc3ccccc32)cc1 (configuration not stated)
COc1ccccc1N1CCN(CCCNC(=O)c2cnn(-c3ccccc3Cl)c2C2CCN(C(=O)OC(C)(C)C)CC2)CC1
Cc1ccc(Cl)cc1NC(=O)C(C)n1nnc2sc(-c3ccccc3)cc2c1=O (configuration not stated)
Cc1ccc(Cl)cc1NC(=O)Cc1ccc(-n2c(C)nc3cccnc32)cc1
Cc1cc2c(cc3c(SCc4nc(-c5ccccc5)oc4C)nnc(C)n32)o1
Cc1ccc(-c2nn3c(=O)cc(CN4CCN(C(=O)Nc5cccc(C(F)(F)F)c5)CC4)nc3s2)cc1
Cc1ccccc1NC(=O)Cn1c(=O)n(CCc2ccccc2)c(=O)c2ccccc21
CCCn1c2ccccc2c2cnn(CC(=O)N(CC)c3cc(C)ccc3C)c(=O)c21
O=C(COc1ccc(Cl)cc1)Nc1ccccc1OCc1cc(=O)n2ccccc2n1
CCc1ccccc1NC(=O)CCOc1ccccc1
CCC(C(=O)Nc1cc(OC)ccc1OC)n1c(=O)c(C(F)(F)F)nc2ccccc21 (configuration not stated)
Cc1ccc(CN2COc3cc(C)c4c(oc(=O)c5ccccc54)c3C2)cc1
COc1ccc(OC)c(-c2csc(-c3c(N)c(C(=O)c4ccccc4)n4ccccc34)n2)c1
COc1ccc(CNC(=O)c2ccc3c(c2)nc2n3CCOC2)c(OC)c1
CCOC(=O)c1scc(-c2ccc(C)cc2)c1S(=O)(=O)Nc1cc(C)ccc1C
CCN(CCCNC(=O)c1ccc(Sc2ccc(C)cc2)c(NC(C)=O)c1)c1cccc(C)c1
CCOc1cccc(NC(=O)c2ccc(F)c(S(=O)(=O)N(CC)c3cccc(C)c3)c2)c1
COc1ccc(C(=O)c2oc3ccccc3c2NC(=O)COc2cccc(C)c2)cc1
Cc1ccccc1OCc1ccc(-c2nc(C#N)c(N3CCCCC3)o2)o1
CCCCc1nn2c(=O)cc(COC(=O)c3ccc(NC(=O)c4ccccc4C)cc3)nc2s1
COC(=O)NNC(=O)C1CCC(C)CC1 (configuration not stated)
CCc1nnc2c3ccccc3nc(N3CCN(c4ccc(C)cc4C)CC3)n12
CCOc1ccc(CNC(=O)Cn2cc3c(n2)-c2c(oc(C(=O)N4CCCC4)c2C)CC3)cc1
CCOCCc1nn2c(=O)cc(COC(=O)CNC(=O)c3ccc(C(C)(C)C)cc3)nc2s1
CCC(=O)N1CCc2cc(Br)cc(S(=O)(=O)NCc3ccc(Cl)cc3)c21
Cc1nc2nc(NCc3cccc(Br)c3)[nH]n2c(=O)c1Cc1ccccc1
COc1ccc(NC(=O)C(c2ccccc2)N2Cc3ccccc3C2=O)cc1 (configuration not stated)
Cc1nc2sc(C)c(C)n2c(=O)c1S(=O)(=O)NCCc1ccc(Cl)cc1
CCOc1ccc(OCC)c(NS(=O)(=O)c2ccc3[nH]c(=O)ccc3c2)c1
COc1ccc(S(=O)(=O)NCCSc2nnnn2-c2ccccc2)cc1
Cc1ccccc1CNC(=O)CCCn1nc(C)c2sc3ccccc3c2c1=O
COc1cccc(N2CC(NC(=O)/C=C\c3ccccc3)CC2=O)c1 (configuration not stated)
O=C(CSc1ncc(-c2ccccc2)[nH]1)Nc1ccc(F)cc1F
COc1ccc(Cl)cc1NC(=O)CCC(=O)c1ccc(C)cc1
Cc1c(NC(=O)C(C)(C)C)cccc1-c1nc2ccccc2s1
Cc1nn(CC(=O)O)c(=O)c2cc3cc(F)ccc3n12
CCc1ccc(N(CC)C(=O)CCn2cnc3onc(-c4ccc(F)cc4)c3c2=O)cc1
COc1ccc(CCNC(=O)c2cnc3sc(N4CCCCCC4)nn3c2=O)cc1OC
CCCn1c(=N)c(C(=O)NCc2ccccc2)cc2c(=O)n3cccc(C)c3nc21
COc1ccc(CCNC(=O)c2cc(=O)c3c(C)cc(C)cc3o2)cc1OC
Cc1ccc(S(=O)(=O)N2CCc3cc(C(=O)Nc4ccc(Cl)cc4C)ccc32)cc1
COc1cccc(NC(=O)CSC2=Nc3ccccc3C3=NC(CC(=O)NC4CCCCC4)C(=O)N23)c1 (configuration not stated)
CCCCOc1ccc(CNC(=O)c2ccc3c(c2)N(C)C(=O)C2CCCCN32)cc1 (configuration not stated)
COc1ccccc1NC(=O)c1oc2ccccc2c1NC(=O)C(C)C
COc1ccc(CCNc2ncnc3onc(-c4ccc(Cl)cc4)c23)c(OC)c1
Cc1csc2nc(COC(=O)c3ccc(NC(=O)COc4ccccc4F)cc3)cc(=O)n12
COc1ccc(N2CCN(C(=O)C3CCCN(C(=O)c4cc5sccc5n4C)C3)CC2)cc1 (configuration not stated)
O=C(COc1ccccc1F)OCc1cc(=O)n2nc(C3CCCCC3)sc2n1
CCC1CCCCN1Cc1c(O)ccc2c(=O)c(Oc3ccccc3Cl)c(C(F)(F)F)oc12 (configuration not stated)
Cc1cc(=O)n(CC(=O)Nc2cccc([N+](=O)[O-])c2)c(-n2nc(C)cc2C)n1
CCOC(=O)c1c(C)[nH]c(CCC(=O)NCCCN2CCN(c3cc(C)ccc3C)CC2)c1C
COc1cc(Nc2nc(-c3ccc(OC)c(OC)c3)nc3ccccc23)cc(OC)c1
Cc1cc(C)cc(OC(C)C(=O)Nc2nc3c(s2)CCCC3)c1 (configuration not stated)
COCCn1c(SCC(=O)c2cc(C)ccc2C)nc2cc(C(=O)NC3CCCC3)ccc2c1=O
CCOc1ccccc1NC(=O)CCn1cnnn1
Cc1ccc(N(C)C(=O)C2CCN(S(=O)(=O)c3ccc4c(c3)CCCN4C(=O)C3CCC3)CC2)cc1
CC(=O)Nc1ccc(S(=O)(=O)NCC2CCC(C(=O)NCCc3ccccc3)CC2)cc1 (configuration not stated)
CCOc1ccccc1C(=O)NC1(C(F)(F)F)C(=O)Nc2c1c(=O)[nH]c(=O)n2-c1ccc(F)cc1 (configuration not stated)
CCN(CC)S(=O)(=O)c1nnc(NC(=O)COc2ccccc2Cl)s1
COc1ccc(-c2cccc(NS(=O)(=O)c3cc(C)c(OC)c(C)c3C)c2)nn1
O=C(NC1(C(F)(F)F)N=C(c2ccccc2)N(C2CCCCC2)C1=O)c1ccccc1F (configuration not stated)
Cc1ccc(CCNC(=O)c2ccc3c(c2)nc2n3CCC(C)C2)cc1 (configuration not stated)
Cc1ccccc1NC(=O)Cn1c(=O)n(CCCCC(=O)NCc2ccccc2Cl)c(=O)c2ccccc21
